Experimental findings from PubChem BioAssay (NCI) are described below.

Among the test systems are RPMI-8226 leukemia; OVCAR-8 ovarian; OVCAR-5 ovarian; OVCAR-4 ovarian; SK-OV-3 ovarian; IGROV1 ovarian; OVCAR-3 ovarian; HS 578T breast; NCI/ADR-RES ovarian; T-47D breast; BT-549 breast; MDA-MB-435 melanoma; SW-620 colon; MCF7 breast; HCT-116 colon; HCC-2998 colon; KM12 colon.
Assay in all cases: NCI-60 one-dose screen, 48 h (100 = growth as untreated, 0 = no growth, -100 = all killed)
Holding throughout (settings): 10 µM unless noted

Structures are written as SMILES. Compounds without any hit were thinned out: in the full panel of roughly 83,000, 20% have a hit.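 Assay: single dose, 48 h. Readout: percent growth (0 = no net growth; negative = cell death). Active: <10.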 A number with no mark means an inactive call. Activity calls are given as the source filed them.

Consider `O=C1NCN(c2ccccc2)C12CCN(CCCC(c1ccc(F)cc1)c1ccc(F)cc1)CC2`, for which the growth is 102% in the experiment on RPMI-8226 leukemia; 66.1% in the experiment with OVCAR-8 ovarian; 83.2% with OVCAR-5 ovarian; 48.5% in the experiment with OVCAR-4 ovarian; 73.4% in the experiment on SK-OV-3 ovarian; 47.7% in the experiment with IGROV1 ovarian. The growth is 66.8% in the experiment on OVCAR-3 ovarian; 69.3% with HS 578T breast; 69.9% with NCI/ADR-RES ovarian; 94.2% in the experiment with T-47D breast; 61.6% in the experiment on BT-549 breast; 47.7% with MDA-MB-435 melanoma. For the same compound, the growth in the experiment with SW-620 colon was 77%; with MCF7 breast it was 37.8%; in the experiment with HCT-116 colon, 30.1%; in the experiment with HCC-2998 colon, 15.9%; in the experiment on KM12 colon, 76.3%.

With `CC/C(=C\c1ccc(N(C)C)cc1)c1nc2ccccc2c(=O)[nH]1`, the growth in the experiment with RPMI-8226 leukemia is 79.4%; in the experiment on OVCAR-8 ovarian it was 106%; with OVCAR-5 ovarian, 92.9%; in the experiment with OVCAR-4 ovarian, 95.8%; in the experiment with SK-OV-3 ovarian, 109%; in the experiment with IGROV1 ovarian, 66.4%. Besides, the growth in the experiment with OVCAR-3 ovarian is 116%; in the experiment with HS 578T breast, 328%; with NCI/ADR-RES ovarian, 98.3%; with T-47D breast it was 79.2%; in the experiment on BT-549 breast it was 60.3%; in the experiment on MDA-MB-435 melanoma it was 108%. The growth is 120% with SW-620 colon; 98.2% with MCF7 breast; 108% in the experiment on HCT-116 colon; 93% in the experiment with HCC-2998 colon; 119% with KM12 colon.

As for `COc1ccc2[nH]cc(/C=C3/C(=O)Nc4ccc(Cl)cc43)c2c1`, the growth is 54% with RPMI-8226 leukemia; 52% in the experiment with OVCAR-8 ovarian; 78.1% in the experiment with OVCAR-5 ovarian; 51.5% in the experiment on OVCAR-4 ovarian; 22.5% in the experiment with SK-OV-3 ovarian; 54.4% in the experiment on IGROV1 ovarian. In addition, the growth with OVCAR-3 ovarian was 18.1%; in the experiment on HS 578T breast, 31.9%; in the experiment with NCI/ADR-RES ovarian it was 49.6%; in the experiment with T-47D breast, 61.9%; with BT-549 breast, 40.9%; with MDA-MB-435 melanoma it was 22.9%. In addition, the growth in the experiment on SW-620 colon is 53.7%; in the experiment on MCF7 breast, 40.7%; with HCT-116 colon it was 13.5%; in the experiment on HCC-2998 colon it was 43.9%; in the experiment on KM12 colon it was 3.07% (active).

In the case of `COC(=O)CCC1=C(CC(=O)OC)C(C)=N/C1=C\c1[nH]c(-c2ccc[nH]2)cc1OC`, the growth is -42.3% (active) with RPMI-8226 leukemia; 9.85% (active) in the experiment on OVCAR-8 ovarian; 65% in the experiment on OVCAR-5 ovarian; 27.4% in the experiment on OVCAR-4 ovarian; 64.6% with SK-OV-3 ovarian; 42.1% in the experiment on IGROV1 ovarian. Moreover, the growth in the experiment with OVCAR-3 ovarian was 17.4%; with HS 578T breast it was 52.2%; in the experiment on NCI/ADR-RES ovarian, 17.5%; with T-47D breast, 40.1%; with BT-549 breast it was 52.3%; in the experiment on MDA-MB-435 melanoma, 17.3%. For the same compound, the growth in the experiment with SW-620 colon is 21.5%; with MCF7 breast it was 3.83% (active); in the experiment with HCT-116 colon it was 9.33% (active); in the experiment with HCC-2998 colon, 33.7%; with KM12 colon it was 28.1%.

For `Cc1ccc2c(c1)C(=O)/C(=C/c1ncc([N+](=O)[O-])n1C)O2`, the growth is -12.4% (active) with RPMI-8226 leukemia; -30.8% (active) in the experiment on OVCAR-8 ovarian; 8.96% (active) with OVCAR-5 ovarian; 21.8% in the experiment with OVCAR-4 ovarian; 0.948% (active) in the experiment with SK-OV-3 ovarian; -26.5% (active) in the experiment with IGROV1 ovarian. In addition, the growth with OVCAR-3 ovarian is -46.9% (active); in the experiment with HS 578T breast, -10.2% (active); in the experiment on NCI/ADR-RES ovarian, -3.98% (active); in the experiment on T-47D breast, 90.3%; with BT-549 breast, -25.9% (active); in the experiment with MDA-MB-435 melanoma it was -80.6% (active). The growth was -32.5% (active) in the experiment with SW-620 colon, -1.55% (active) in the experiment with MCF7 breast, 7.67% (active) with HCT-116 colon and -44% (active) in the experiment with HCC-2998 colon.

Take `COc1ccc(-c2nn(-c3cccc(Cl)c3)cc2C2CC(c3ccccc3)=NN2C(C)=O)cc1` (stereo not given): the growth was 97.6% with RPMI-8226 leukemia; 56.3% with OVCAR-8 ovarian; 80.9% in the experiment on OVCAR-5 ovarian; 23.3% in the experiment with OVCAR-4 ovarian; 32.2% in the experiment on SK-OV-3 ovarian; 57% with IGROV1 ovarian. The growth with OVCAR-3 ovarian is 80.6%; in the experiment on HS 578T breast, 43.2%; with NCI/ADR-RES ovarian, 74.3%; with T-47D breast it was 44.7%; with BT-549 breast, 74.7%; with MDA-MB-435 melanoma, 88.5%. The growth in the experiment on SW-620 colon is 73.6%; in the experiment on MCF7 breast, 68%; in the experiment on HCT-116 colon, 60.9%; with HCC-2998 colon, 95.4%; in the experiment with KM12 colon, 96.4%.

For `COc1ccc(C2=NN(C(=O)c3cc(OC)c(OC)c(OC)c3)C(c3ccc(C#N)cc3)C2)cc1OC` (stereo not given), the growth is 60.8% with RPMI-8226 leukemia; 32.8% in the experiment on OVCAR-8 ovarian; 58.8% in the experiment with OVCAR-5 ovarian; 62.1% in the experiment with OVCAR-4 ovarian; 19.8% in the experiment on SK-OV-3 ovarian; 13.4% in the experiment with IGROV1 ovarian. The growth is -47.8% (active) in the experiment on OVCAR-3 ovarian; -18.3% (active) in the experiment on HS 578T breast; 2.92% (active) with NCI/ADR-RES ovarian; 37.1% in the experiment on T-47D breast; 28.6% with BT-549 breast; -40.4% (active) in the experiment with MDA-MB-435 melanoma. Also, the growth in the experiment with SW-620 colon was 16.1%; with MCF7 breast, 27%; in the experiment with HCT-116 colon, 13.6%; in the experiment on HCC-2998 colon it was 35.2%.

Take `COc1cc(/C=C/c2nnc(-c3cc(-c4ccccc4)n[nH]3)o2)cc(OC)c1OC`: the growth in the experiment with RPMI-8226 leukemia is 83%; in the experiment with OVCAR-8 ovarian, 80.8%; in the experiment with OVCAR-5 ovarian it was 101%; in the experiment on OVCAR-4 ovarian it was 100%; in the experiment on SK-OV-3 ovarian it was 88.7%; with IGROV1 ovarian it was 110%. For the same compound, the growth in the experiment with OVCAR-3 ovarian was 107%; in the experiment on HS 578T breast it was 99.7%; in the experiment with NCI/ADR-RES ovarian, 86.7%; with T-47D breast it was 73.2%; in the experiment with BT-549 breast it was 112%; with MDA-MB-435 melanoma, 102%. Also, the growth in the experiment on SW-620 colon is 115%; in the experiment with MCF7 breast, 92%; in the experiment on HCT-116 colon it was 119%; in the experiment with HCC-2998 colon, 98.3%; in the experiment on KM12 colon, 103%.

Consider `C=C(C[C@@](O)(C(=O)Oc1ccccc1)C(=O)C1CCCCC1)c1ccccc1`, for which the growth was 92% in the experiment with RPMI-8226 leukemia; 101% with OVCAR-8 ovarian; 103% in the experiment with OVCAR-5 ovarian; 97.8% in the experiment with OVCAR-4 ovarian; 105% in the experiment on SK-OV-3 ovarian; 110% in the experiment on IGROV1 ovarian. Besides, the growth in the experiment with OVCAR-3 ovarian was 106%; in the experiment with HS 578T breast, 106%; with NCI/ADR-RES ovarian, 101%; with T-47D breast, 96.2%; in the experiment with BT-549 breast, 105%; with MDA-MB-435 melanoma it was 102%. Besides, the growth is 107% with SW-620 colon, 100% in the experiment on MCF7 breast, 92.7% in the experiment with HCT-116 colon and 105% in the experiment with HCC-2998 colon.
